Test results published in PubChem BioAssay (EPA / NIEHS).
Values joined by “and” are separate entries in the source; they are usually repeats but may differ in a detail not shown here. Equal values may be shown once. More than one record can exist for a structure, and the calls need not agree. Active and inactive are the calls of the source. The calls were made as follows: active = hit-call score of the fitted dose curve at least 0.9, where 1 is the maximum; inactive = score below 0.9.

Legend:
[1] = APR_HepG2_CellCycleArrest_24hr: Apredica 24-hour HepG2 Assay for Cell Cycle Arrest (AID 2282905); conditions: imaging, actives raise or lower the signal;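 also: cell cycle arrest scored as ratio of 2N to 4N nuclear DNA content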
In short: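 Compounds (0.39 to 200 uM, final DMSO 0.5% v/v) are applied to HepG2 cells for 24 hours; cells are then fixed, permeabilized and nuclei labeled with Hoechst 33342. Automated imaging measures DNA content, and activity is fitted in both directions against DMSO.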

[2] = APR_HepG2_StressKinase_1hr: Apredica 1-hour HepG2 Assay for Stress Kinase (AID 2282906); conditions: HepG2 stress kinase (phospho-c-Jun) imaging, actives raise or lower the signal
In short: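 High-content imaging of phospho-c-Jun immunostaining (with Hoechst nuclear identification) after a 1 h exposure of HepG2 cells to 10 concentrations from 0.39 to 200 uM, final DMSO 0.5%. Fitted bidirectionally against DMSO.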

[3] = APR_HepG2_NuclearSize_24hr: Apredica 24-hour HepG2 Assay for Nuclear Size (AID 2282907); conditions: high-content imaging, actives raise or lower the signal
In short: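 Nuclear size is measured by fluorescence high-content imaging of Hoechst-labelled HepG2 nuclei after 24 hr of treatment (0.39–200 uM, 0.5% DMSO). Cells are fixed in 3.7% formaldehyde before staining, and DMSO serves as the baseline for bidirectional curve fitting.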

[4] = APR_HepG2_CellLoss_24hr: Apredica 24-hour HepG2 Assay for Cell Loss (AID 2282908); conditions: high-content imaging;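 as to AC50: fit in both directions so a hit may be cell loss or gain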
In short: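 Nuclear count serves as the viability measure: treated cells are fixed, permeabilized and labelled with Hoechst 33342, and six images per well are analysed to identify valid nuclei. Doses span 0.39–200 uM, and activity in either direction is scored against DMSO.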

[5] = APR_HepG2_MicrotubuleCSK_24hr: Apredica 24-hour HepG2 Assay for Microtubule CSK Stabilty (AID 2282909); conditions: HepG2 microtubule cytoskeleton imaging, actives raise or lower the signal
In short: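 Compounds were applied to HepG2 cells for 24 hours across 0.39–200 uM in duplicate, with final DMSO at 0.5% v/v. Fixed, permeabilized cells were labeled for alpha-tubulin and nuclei, and tubulin fluorescence was quantified by imaging, fitted bidirectionally against DMSO.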

[6] = APR_HepG2_MitoticArrest_24hr: Apredica 24-hour HepG2 Assay for Mitotic Arrest (AID 2282910); conditions: high-content imaging, actives raise or lower the signal
In short: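 Treatment lasted 24 hr in the human HepG2 line at 0.39–200 uM, solvent held at 0.5% DMSO. Fixed cells were stained with Hoechst 33342 and anti-phospho-histone H3, imaged at 20x, and analysed by gain- or loss-of-signal fitting against DMSO.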

[7] = APR_HepG2_MitoMembPot_24hr: Apredica 24-hour HepG2 Assay for Mitochondrial Membrane Potential (AID 2282911); conditions: imaging, actives raise or lower the signal
In short: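 Mitochondrial membrane potential imaged via MitoTracker Red CMXRos (250 nM, 30 min pre-fixation) in fixed HepG2 cells with Hoechst nuclear identification. Ten concentrations 0.39–200 uM, 24 h treatment, 0.5% DMSO; CCCP as positive control.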

[8] = APR_HepG2_MitoMass_24hr: Apredica 24-hour HepG2 Assay for Mitochondrial Mass (AID 2282912); conditions: high-content imaging, actives raise or lower the signal
In short: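 After 24 hr of treatment at 0.39 to 200 uM, HepG2 cells take up 250 nM MitoTracker Red CMXRos for 30 min and are then fixed with 3.7% formaldehyde. Per-well images are quantified, and any change in either direction is scored against solvent.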

[9] = APR_HepG2_CellCycleArrest_72hr: Apredica 72-hour HepG2 Assay for Cell Cycle Arrest (AID 2282914); conditions: high-content imaging, actives raise or lower the signal
In short: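 Read-out: nuclear DNA content from Hoechst 33342 high-content imaging (20x, six fields/well) after 3.7% formaldehyde fixation, fitted bidirectionally against DMSO. Treatment was 72 h in HepG2, ten concentrations 0.39–200 uM, duplicate, 0.5% DMSO.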

[10] = APR_HepG2_CellLoss_72hr: Apredica 72-hour HepG2 Assay for Cell Loss (AID 2282915); conditions: high-content imaging
In short: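 HepG2 cells were exposed for 72 hr to compounds at 0.39–200 uM (ten concentrations, duplicate) in 0.5% v/v final DMSO. Nuclei were stained with Hoechst 33342 after 3.7% formaldehyde fixation, imaged at 20x, and counted; fits bidirectional versus DMSO.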

[11] = APR_HepG2_P-H2AX_72hr: Apredica 72-hour HepG2 Assay for H2AX Phosphorylation (AID 2282916); conditions: imaging, actives raise or lower the signal;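 also: phospho-histone H2A.x immunostain intensity per cell marking DNA damage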
In short: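 Human hepatoma HepG2 cells are dosed across ten concentrations (0.39 to 200 uM, 0.5% v/v DMSO) and incubated 72 hr. Phospho-histone H2A.x is then detected by antibody staining alongside c-Jun and Hoechst, and quantified by automated fluorescence imaging.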

[12] = APR_HepG2_MitoMembPot_72hr: Apredica 72-hour HepG2 Assay for Mitochondrial Membrane Potential (AID 2282917); conditions: imaging, actives raise or lower the signal
In short: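 HepG2 cells exposed 72 h to compounds at 0.39–200 uM (0.5% v/v DMSO, duplicates); MitoTracker Red CMXRos 250 nM loaded 30 min before 3.7% formaldehyde fixation, imaged by HCS fluorescence. Bidirectional fit versus DMSO.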

[13] = APR_HepG2_MitoticArrest_72hr: Apredica 72-hour HepG2 Assay for Mitotic Arrest (AID 2282918); conditions: high-content imaging, actives raise or lower the signal
In short: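 High-content imaging of fixed human HepG2 cells after 72 h compound exposure (0.39–200 uM, duplicates, 0.5% DMSO); mitotic arrest scored from phospho-histone H3 and nuclear Hoechst staining relative to DMSO.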

[14] = APR_HepG2_P-H2AX_24hr: Apredica 24-hour HepG2 Assay for H2AX Phosphorylation (AID 2282920); conditions: high-content imaging, actives raise or lower the signal
In short: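 High-content imaging of phospho-histone H2A.x immunofluorescence, nuclei counterstained with Hoechst 33342, in fixed HepG2 cells. Compounds ran 0.39–200 uM in duplicate for 24 h, final DMSO 0.5%. Signal change fitted both directions against DMSO.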

[15] = APR_HepG2_StressKinase_72hr: Apredica 72-hour HepG2 Assay for Stress Kinase (AID 2282921); conditions: HepG2 stress kinase (phospho-c-Jun) imaging, actives raise or lower the signal
In short: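 After a 72 h compound treatment spanning 0.39 to 200 uM, formaldehyde-fixed cells are labelled for phosphorylated c-Jun and nuclei, imaged by automated fluorescence microscopy, and activity is fitted in both directions relative to DMSO controls.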

[16] = APR_HepG2_StressKinase_24hr: Apredica 24-hour HepG2 Assay for Stress Kinase (AID 2282922); conditions: HepG2 stress kinase (phospho-c-Jun) imaging, actives raise or lower the signal
In short: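 After 24 hr compound treatment (up to 200 uM, final DMSO 0.5% v/v), HepG2 cells are fixed and multiplex-labeled; phospho-c-Jun intensity is captured by high-content fluorescence imaging and analyzed relative to DMSO.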

[17] = APR_HepG2_MitoMass_72hr: Apredica 72-hour HepG2 Assay for Mitochondrial Mass (AID 2282924); conditions: high-content imaging, actives raise or lower the signal;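 also: MitoTracker Red CMXRos stain intensity per cell imaged as mitochondrial mass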
In short: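 Steps: treat HepG2 72 hr (0.39–200 uM, duplicate wells); load MitoTracker Red CMXRos, 250 nM, 30 min; fix with 3.7% formaldehyde, permeabilise with 0.5% Triton X-100; capture images, nuclei via Hoechst 33342; fit bidirectionally against DMSO.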

[18] = APR_HepG2_p53Act_24hr: Apredica 24-hour HepG2 Assay for p53 Activation (AID 2282913); conditions: high-content imaging, actives raise or lower the signal;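 also: p53 protein immunofluorescence averaged per cell in HepG2 with Hoechst nuclei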
In short: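 Fluorescence imaging of formaldehyde-fixed HepG2 cells labelled for p53 and with Hoechst, 24 h after dosing (0.39–200 uM, duplicate wells, 0.5% v/v DMSO). Signal fitted in both directions relative to DMSO.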

[19] = APR_HepG2_MicrotubuleCSK_72hr: Apredica 72-hour HepG2 Assay for Microtubule CSK Stabilty (AID 2282919); conditions: HepG2 microtubule cytoskeleton, high-content imaging, actives raise or lower the signal
In short: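 Ten-point dosing (0.39–200 uM, 0.5% DMSO) of HepG2 for 72 hr, with taxol as the cytoskeletal positive control. The cells were formaldehyde-fixed and then stained with alpha-tubulin/Cy5 and Hoechst. Imaging at 20x used a −2 um Z offset for tubulin.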

[20] = APR_HepG2_p53Act_72hr: Apredica 72-hour HepG2 Assay for p53 Activation (AID 2282923); conditions: high-content imaging, actives raise or lower the signal;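 also: average cellular p53 protein immunofluorescence intensity in HepG2 cells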
In short: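 Imaging-based endpoint: after 72 hr compound exposure (up to 200 uM, 0.5% DMSO), fixed and permeabilized monolayers were labelled with anti-p53 antibody and imaged; signal change in either direction was fitted relative to DMSO controls.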

Measured: AC50

CN(C)C(=S)SSC(=S)N(C)C
inactive: [1] | [3] | [6] | [7] | [8] | [12] | [15] | [16] | [17]
active: [2] 3.07 µM | [4] 2.3 µM | [5] 17.6 µM | [9] 0.039 µM | [10] 0.153 µM | [11] 0.0895 µM | [13] 19.8 µM | [14] 1.78 µM

CCON=C(CC)C1=C(O)CC(c2c(C)cc(C)cc2C)CC1=O (centres undefined)
inactive: [1] | [2] | [3] | [4] | [5] | [6] | [7] | [8] | [18] | [9] | [10] | [11] | [12] | [13] | [19] | [14] | [15] | [16] | [20] | [17]

Fc1ccc(Oc2ccnc3cc(Cl)cc(Cl)c23)cc1
active: [4] 100 µM | [6] 109 µM | [10] 76.2 µM | [14] 100 µM
inactive: [1] | [2] | [3] | [5] | [7] | [9] | [11] | [12] | [13] | [15] | [16] | [17]

C=CCC1=C(C)C(OC(=O)C2C(C=C(C)C)C2(C)C)CC1=O (centres undefined)
inactive: [1] | [2] | [3] | [6] | [7] | [9] | [11] | [12] | [13] | [14] | [15] | [16] | [17]
active: [3] 53.2 µM | [4] 55.8 µM [middle of 4 runs] | [6] 35.4 µM and 43.3 µM and 46.9 µM | [7] 112 µM | [9] 34.4 µM | [10] 57.1 µM [middle of 4 runs] | [11] 53.8 µM and 47.5 µM | [13] 43.6 µM and 50 µM and 46 µM | [14] 38.1 µM | [15] 60.6 µM and 52.5 µM | [16] 32.4 µM | [17] 66.4 µM

CCCC1COC(Cn2cncn2)(c2ccc(Cl)cc2Cl)O1 (centres undefined)
inactive: [1] | [2] | [3] | [4] | [5] | [6] | [11] | [12] | [13] | [14] | [15] | [16] | [17]
active: [7] 12.8 µM | [9] 100 µM | [10] 76 µM | [19] 77.7 µM

O=C(O)COc1nc(Cl)c(Cl)cc1Cl
inactive: [1] | [2] | [3] | [4] | [5] | [6] | [7] | [9] | [10] | [11] | [12] | [13] | [14] | [15] | [16] | [20] | [17]

COc1nc(C)nc(NC(=O)NS(=O)(=O)c2ccccc2Cl)n1
inactive: [1] | [2] | [3] | [4] | [6] | [7] | [8] | [9] | [10] | [11] | [12] | [13] | [14] | [15] | [16] | [20] | [17]

CCCCOC(=O)c1ccccc1C(=O)OCCCC
inactive: [1] | [2] | [3] | [4] | [6] | [7] | [8] | [9] | [10] | [11] | [12] | [13] | [19] | [14] | [15] | [16] | [20] | [17]

Oc1ccccc1-c1ccccc1
active: [1] 82.1 µM
inactive: [2] | [3] | [4] | [6] | [7] | [8] | [18] | [9] | [10] | [11] | [12] | [13] | [14] | [15] | [16] | [17]

CCCN(CCC)c1c([N+](=O)[O-])cc(S(N)(=O)=O)cc1[N+](=O)[O-]
inactive: [1] | [2] | [3] | [6] | [7] | [9] | [10] | [11] | [12] | [13] | [14] | [15] | [16] | [17]
active: [1] 34.9 µM | [3] 68.3 µM and 117 µM | [6] 35.4 µM and 38.4 µM | [7] 31.6 µM and 117 µM and 110 µM | [9] 27.2 µM and 57.9 µM and 34 µM | [10] 38.6 µM and 39.2 µM and 46.7 µM | [11] 128 µM and 34.6 µM | [13] 34 µM and 82.3 µM | [14] 31.7 µM and 35.9 µM | [15] 54.4 µM | [16] 116 µM | [17] 94.8 µM

Cc1ccc(-c2c(Cl)nc(C#N)n2S(=O)(=O)N(C)C)cc1
inactive: [1] | [2] | [3] | [4] | [5] | [6] | [8] | [9] | [12] | [13] | [14] | [15] | [16] | [17]
active: [7] 78.1 µM | [10] 65.4 µM | [11] 104 µM

CNC(=S)S
inactive: [2] | [3] | [7] | [18] | [9] | [12] | [15] | [16] | [17]
active: [1] 20.5 µM | [4] 80.1 µM | [5] 74.4 µM | [6] 85.2 µM | [10] 36.7 µM | [11] 11.3 µM | [13] 13.5 µM | [14] 32.9 µM
